The results in this text go back to PubChem BioAssay AID624354 (Sanford-Burnham Center for Chemical Genomics, 2012).

“And” between values parts separate entries of the source, which are not always exact repeats. Equal entries are not always repeated. The campaign covered roughly 360,000 compounds. About 3,800 (1.1%) were called active. Only a selection was taken, and actives are over-represented in it overall. A number with no mark means an inactive call.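 How the source made its calls: active means compounds causing at least 50% loss of cell viability in the single-dose screen, relative to plate controls; inactive means the rest.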

This experiment can be described thus: TRAIL-exposed caspase-8 expressing cell killing – NB7+C8 cells, ATPlite luminescence, TRAIL sensitizer project, primary screen (AID 624354). To be noted: at 10 µM, stronger effect = higher value.
As to `O=C(CC(O)(C(F)(F)F)C(F)(F)F)Nc1ccc(Cl)c(Cl)c1`, the inhibition (viability loss, TRAIL sensitization) was 62.6% (active).

Take `Cc1ccc(S(=O)(=O)NCc2cn3ccsc3n2)c(C)c1`: the inhibition (viability loss, TRAIL sensitization) is -5.68%.

For the compound `COc1cccc(-c2ccc(SCC(=O)N3CCN(c4ccccc4)CC3)nn2)c1`, the inhibition (viability loss, TRAIL sensitization) is 6.26%.

For `COc1ccc2oc(N)nc2c1`, the inhibition (viability loss, TRAIL sensitization) was 4.55%.

With `Cc1nn(CC(=O)NCCc2ccccc2)c(=O)c2cc3occc3n12`, the inhibition (viability loss, TRAIL sensitization) is -1.06%.

`CC(O)c1nc2c(c(=O)n(C)c(=O)n2C)n1C` (stereo unspecified): the inhibition (viability loss, TRAIL sensitization) was -4.64%.

Take `CC(=O)N(Cc1cc(=O)[nH]c2ccccc12)c1ccc(C)cc1C`: the inhibition (viability loss, TRAIL sensitization) is 1.98%.

With `Cc1cccc(NC(=O)c2nc(S(=O)(=O)Cc3ccccc3)ncc2Cl)c1`, the inhibition (viability loss, TRAIL sensitization) was 86.5% (active).

Regarding `Cc1c(Br)c([N+](=O)[O-])nn1CC(=O)N1CCN(Cc2ccccc2)CC1`, the inhibition (viability loss, TRAIL sensitization) was -5.96%.

Consider `CC(C)CC(=O)N1CCN(Cc2ccccc2Br)CC1`, for which the inhibition (viability loss, TRAIL sensitization) was -13.2%.

Consider `O=C1NC[C@H](Cc2ccc(O)cc2)N(C[C@@H]2CCCN2C[C@H](Cc2ccccc2)N2C[C@H](Cc3ccccc3)N(CC3CCCCC3)C(=O)C2=O)C1=O`, for which the inhibition (viability loss, TRAIL sensitization) is -7.58%.

For the compound `O=C(NC1=CC(=O)c2ccccc2C1=O)c1ccccc1`, the inhibition (viability loss, TRAIL sensitization) is 94.6% (active).

For the compound `C=CCn1c(C)cc(C(=O)CN2C(=O)c3ccccc3C2=O)c1C`, the inhibition (viability loss, TRAIL sensitization) is 52% (active).

Regarding `CCOc1ccc(C(C)=O)cc1COC(=O)CNC(=O)c1cccs1`, the inhibition (viability loss, TRAIL sensitization) was -4.84%.

Take `O=[N+]([O-])c1cccc(C=NN=Cc2ccccc2O)c1`: the inhibition (viability loss, TRAIL sensitization) was 11%.

`CCOC(=O)C1CCCN(C(=O)c2sc3nc(C)nc(N4CCOCC4)c3c2C)C1` (stereo unspecified): the inhibition (viability loss, TRAIL sensitization) is 15.8%.

In the case of `COC(=O)c1ccc(NCc2cc(O)ccc2O)cc1`, the inhibition (viability loss, TRAIL sensitization) is 55.3% (active).

`O=C(COC(=O)/C=C/c1ccc(OC(F)F)cc1)NC1CCCCC1`: the inhibition (viability loss, TRAIL sensitization) was -8.42%.

Consider `O=C(Nc1cccc2c1N(C(=O)c1ccco1)CCC2)c1ccco1`, for which the inhibition (viability loss, TRAIL sensitization) is -4.17%.

Turning to `Cc1nc2ccccc2c(C)c1C(=O)c1ccc(F)cc1`, the inhibition (viability loss, TRAIL sensitization) was 2.13%.

As to `COc1ccc(/C=N/Nc2ccccc2C(=O)O)cc1`, the inhibition (viability loss, TRAIL sensitization) was 55.9% (active).

`COc1ccc(NC(=O)c2cc(=O)[nH]c3ccccc23)cc1S(=O)(=O)N1CCOCC1`: the inhibition (viability loss, TRAIL sensitization) was -0.328%.

`O=C(NCCCN1CCCCC1)C1CC(=O)N(CCc2ccccc2)C1` (stereo unspecified): the inhibition (viability loss, TRAIL sensitization) is 1%.

For `CCOc1ccccc1-n1c(SCC(=O)N2CCCC2)nnc1-c1ccoc1C`, the inhibition (viability loss, TRAIL sensitization) is 2.53%.

Turning to `COc1ccccc1-n1nnnc1S(=O)(=O)Cc1ccc(Cl)cc1`, the inhibition (viability loss, TRAIL sensitization) is 9%.

For `CCOC(=O)C(=Cc1ccccc1)C(=O)c1ccccc1`, the inhibition (viability loss, TRAIL sensitization) was 18.2%.

Take `Cc1nnc(SC(C(=O)Nc2cc(Cl)cc(Cl)c2)c2ccccc2)[nH]c1=O` (stereo unspecified): the inhibition (viability loss, TRAIL sensitization) was -3.74%.

In the case of `Cc1cccc2c1-c1sc(C(=O)NCCCN3CCc4ccccc4C3)cc1CO2`, the inhibition (viability loss, TRAIL sensitization) is 11.6%.

Consider `COc1ccc(CCc2nnc(CCC(=O)NCc3cnn(-c4ccccc4C)c3)o2)cc1`, for which the inhibition (viability loss, TRAIL sensitization) was 2.59%.

As for `CSc1ncccc1C(=O)Nc1nc2ccc(F)cc2s1`, the inhibition (viability loss, TRAIL sensitization) was 10.7%.

`O=C(O)c1c(NC(=O)N2CCCC2)sc2c1CCCC2`: the inhibition (viability loss, TRAIL sensitization) is 1.53%.

With `C=CCCC(=O)N1C[C@H]2CON(C)[C@H]2C[C@H]1c1cccc(Nc2ccccc2)c1`, the inhibition (viability loss, TRAIL sensitization) was -0.674%.

Consider `Cc1nc2cc(NC(=O)Nc3cccc(F)c3)ccc2n1C`, for which the inhibition (viability loss, TRAIL sensitization) is 63.6% (active).

Turning to `Cc1cc(NC(=O)CCC(=O)N(Cc2ccccc2)C(C(=O)NC2CCCC2)c2ccc(C)o2)no1` (stereo unspecified), the inhibition (viability loss, TRAIL sensitization) is -0.804%.

`CC(=O)c1sc(N)nc1C`: the inhibition (viability loss, TRAIL sensitization) is -3.29% and -3.98%.

Turning to `CC1CCc2c(sc3c2C2=NS(=O)(=O)CCN2C=N3)C1` (stereo unspecified), the inhibition (viability loss, TRAIL sensitization) was -12.9%.

Take `COc1ccc(/C=C/c2noc(-c3ccccc3OC(C)=O)n2)cc1`: the inhibition (viability loss, TRAIL sensitization) is 12.1%.

On to `CCc1ccc(-c2cc(C(=O)NN3CCN(C)CC3)c3ccccc3n2)cc1`, for which the inhibition (viability loss, TRAIL sensitization) was 58.3% (active).

Regarding `CCCc1cc(C(=O)Nc2ccc(Cl)cn2)cs1`, the inhibition (viability loss, TRAIL sensitization) is 48.6%.

In the case of `C=CCn1c(C)cc(C2=NNC(=NCC)SC2)c1C`, the inhibition (viability loss, TRAIL sensitization) was 92.8% (active).

Take `Cc1ccc(C(C)C)c(OCCSc2nc3ccccc3n2CC(=O)O)c1`: the inhibition (viability loss, TRAIL sensitization) is -6.21%.

Consider `CCc1ccc(CNC(=O)C2CC(=O)N(CCc3ccc(C)cc3)C2)cc1` (stereo unspecified), for which the inhibition (viability loss, TRAIL sensitization) is 8.62%.

For `CCC1(C)Cc2c(sc3nnn(CC(=O)Nc4ccc(Cl)cc4)c(=O)c23)CO1` (stereo unspecified), the inhibition (viability loss, TRAIL sensitization) is -1.52%.

For `CCC(CC)c1nnc(NS(=O)(=O)Cc2ccccc2)s1`, the inhibition (viability loss, TRAIL sensitization) was -5.15%.

Take `Cn1c(CC(=O)NNC(=O)c2ccccc2F)nc2ccccc21`: the inhibition (viability loss, TRAIL sensitization) is 11.4%.

With `COc1cc(C)c(CN2CCN(C(=O)CCC(=O)c3ccc(C)s3)CC2)cc1OC`, the inhibition (viability loss, TRAIL sensitization) was 16.8%.

Consider `O=C(CP(=O)(c1ccccc1)c1ccccc1)N1CCOCC1`, for which the inhibition (viability loss, TRAIL sensitization) was -4.37%.

Take `Cc1cc([N+](=O)[O-])ccc1NCc1cccc([N+](=O)[O-])c1`: the inhibition (viability loss, TRAIL sensitization) is 0.71%.

Regarding `CC(=O)c1sc(NC(=O)c2ccc(C)cc2)nc1C`, the inhibition (viability loss, TRAIL sensitization) is 68.3% (active).

For `Cc1ccc(-c2c3c(=O)n(C)c(=O)n(C)c3cn2-n2cnnc2)cc1`, the inhibition (viability loss, TRAIL sensitization) is -15.5%.

With `N#Cc1ccc(OCc2nnc(-c3ccc([N+](=O)[O-])cc3)o2)cc1`, the inhibition (viability loss, TRAIL sensitization) is -1.32%.

As to `O=C(Cc1ccccc1)N1CCN(S(=O)(=O)c2ccc([N+](=O)[O-])cc2)CC1`, the inhibition (viability loss, TRAIL sensitization) was -7.16%.

Take `COCCn1c(SCC(=O)c2[nH]c(C)c(C(C)=O)c2C)nc2ccccc2c1=O`: the inhibition (viability loss, TRAIL sensitization) was -10%.

In the case of `Cn1c(=O)c2c(ncn2CC(COCc2ccccc2Cl)OCc2ccccc2Cl)n(C)c1=O` (stereo unspecified), the inhibition (viability loss, TRAIL sensitization) was -6.46%.

Take `CNCC(O)c1ccc(O)c(O)c1` (stereo unspecified): the inhibition (viability loss, TRAIL sensitization) is -0.467%.

Regarding `O=C(NNS(=O)(=O)c1ccccc1)c1cnn(-c2ccc(Cl)cc2)c1C(F)(F)F`, the inhibition (viability loss, TRAIL sensitization) was 18.4%.
